Drawing on PubChem BioAssay, this text covers growth inhibition, inhibition and outcome for 19 compounds.

Assay [1] is described as follows: antimalarial activity against Dd2 strain (AID 2302;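 active = growth inhibition above 50% at the single 2 µM test dose, taken to imply half-maximal potency below 2 µM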;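 note: 0% = DMSO untreated growth and 100% = chloroquine plus artemisinin killed control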). Particulars: P. falciparum Dd2 in RBCs, LDH growth readout, 72 h; at 2 µM; active compounds read high.
A short description of assay [2]: human hepatoma cell viability loss – ATP luminescence, cytotoxicity control for P. falciparum antimalarial project, primary screen (AID 2303;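 active = inhibition above 50%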;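 note: 0% = DMSO wells and 100% = digitonin-killed cells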). Particulars: HepG2 viability, 24-48 h, at 10 µM, active compounds read high.
Assay [3] has as its target L-lactate dehydrogenase (Plasmodium falciparum (isolate CDC / Honduras)) (UniProt Q27743). As to the kind of experiment: PfLDH activity inhibition – cell lysate, 3D7 strain, counter-screen for P. falciparum growth inhibition project (AID 2304).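 Note: 0% = vehicle and 100% = reference inhibitor.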 Particulars: P. falciparum 3D7 crude extract, LDH APAD/NBT absorbance; at 2 µM; active compounds read high.
A short description of assay [4]: inhibition of 3D7 malaria parasite growth – strain 3D7 (AID 2306).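 Note: 0% = DMSO wells and 100% = chloroquine plus artemisinin control wells.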 The conditions noted are these: P. falciparum 3D7 erythrocytic growth, LDH absorbance, 72 h; at 2 µM; active compounds read high.
Assay [5] concerns the target Calcium-dependent protein kinase 1 (Plasmodium falciparum (isolate 3D7)) (UniProt P62344). Nature of the assay: PfCDPK1 kinase inhibitors, biochemical, TCAMS library (AID 1159585; cut-off not given, nearly all actives have IC50 up to about 0.98 µM;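 note: inhibitors leave more ATP so luminescence rises with inhibition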). Particulars: recombinant PfCDPK1, Kinase-Glo ATP depletion luminescence.
In assay [6] the target is Plasmodium falciparum protein kinase 6 (PK6, PF3D7_1337100) (UniProt Q8IDW1). As to the kind of experiment: PfPK6 kinase inhibitors, biochemical, TCAMS library (AID 1159586). The conditions noted are these: recombinant PfPK6, Kinase-Glo ATP depletion luminescence.
Chain of Plasmodium falciparum protein kinase 6 (PK6, PF3D7_1337100) (Q8IDW1 1-305): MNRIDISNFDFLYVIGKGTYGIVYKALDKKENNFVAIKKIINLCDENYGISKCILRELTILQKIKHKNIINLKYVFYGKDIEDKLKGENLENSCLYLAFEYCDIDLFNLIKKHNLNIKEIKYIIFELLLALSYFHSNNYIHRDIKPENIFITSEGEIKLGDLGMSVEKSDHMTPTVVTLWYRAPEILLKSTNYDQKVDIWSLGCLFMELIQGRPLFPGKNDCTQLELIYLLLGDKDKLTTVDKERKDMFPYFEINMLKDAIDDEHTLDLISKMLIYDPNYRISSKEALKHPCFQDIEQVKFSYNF
Assay [7] concerns the target Protein kinase 7 (PK7), Plasmodium falciparum 3D7 (PF3D7_0213400) (UniProt Q7YTF7). Nature of the assay: inhibition of Plasmodium PK7 catalytic activity – biochemical, TCAMS antimalarial set, Kinase-Glo luminescence (AID 1159587). The conditions noted are these: recombinant PfPK7, Kinase-Glo ATP depletion luminescence.
Assay [8] concerns the target Calcium-dependent protein kinase 4 (Plasmodium falciparum (isolate 3D7)) (UniProt Q8IBS5). As to the kind of experiment: PfCDPK4 kinase inhibitors, biochemical, TCAMS library (AID 1159588; cut-off not given, nearly all actives have IC50 up to about 0.91 µM). Particulars: recombinant PfCDPK4, Kinase-Glo ATP depletion luminescence.

Unmarked numbers belong to inactive results. For some assays here: Results with a measured potency or affinity are listed apart. Activity calls are given as the source filed them. Unless noted, the rule behind the calls is not given here.

Chain of L-lactate dehydrogenase (Plasmodium falciparum (isolate CDC / Honduras)) (Q27743 whole entry, looked up): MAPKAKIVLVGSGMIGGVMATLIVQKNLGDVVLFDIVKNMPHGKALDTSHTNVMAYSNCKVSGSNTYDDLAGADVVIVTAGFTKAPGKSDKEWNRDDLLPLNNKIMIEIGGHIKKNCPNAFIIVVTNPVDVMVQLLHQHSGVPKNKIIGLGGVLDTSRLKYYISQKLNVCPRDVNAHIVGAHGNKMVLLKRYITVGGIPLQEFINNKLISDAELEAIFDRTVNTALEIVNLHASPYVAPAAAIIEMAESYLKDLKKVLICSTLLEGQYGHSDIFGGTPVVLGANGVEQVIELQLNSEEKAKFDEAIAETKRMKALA
Chain of Calcium-dependent protein kinase 1 (Plasmodium falciparum (isolate 3D7)) (P62344 whole entry, looked up): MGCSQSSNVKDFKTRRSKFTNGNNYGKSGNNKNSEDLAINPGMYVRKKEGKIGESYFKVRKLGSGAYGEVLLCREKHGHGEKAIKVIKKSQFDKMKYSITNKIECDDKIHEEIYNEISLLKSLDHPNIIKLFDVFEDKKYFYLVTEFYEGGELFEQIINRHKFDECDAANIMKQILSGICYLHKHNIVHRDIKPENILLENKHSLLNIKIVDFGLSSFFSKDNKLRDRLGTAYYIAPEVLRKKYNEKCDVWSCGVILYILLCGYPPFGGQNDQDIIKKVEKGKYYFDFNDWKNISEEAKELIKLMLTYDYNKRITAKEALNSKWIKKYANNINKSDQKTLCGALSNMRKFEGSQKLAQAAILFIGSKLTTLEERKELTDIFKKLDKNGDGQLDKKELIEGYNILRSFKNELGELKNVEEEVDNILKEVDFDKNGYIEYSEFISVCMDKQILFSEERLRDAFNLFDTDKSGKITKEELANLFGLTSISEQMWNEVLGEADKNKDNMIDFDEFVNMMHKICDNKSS
Chain of Calcium-dependent protein kinase 4 (Plasmodium falciparum (isolate 3D7)) (Q8IBS5 whole entry, looked up): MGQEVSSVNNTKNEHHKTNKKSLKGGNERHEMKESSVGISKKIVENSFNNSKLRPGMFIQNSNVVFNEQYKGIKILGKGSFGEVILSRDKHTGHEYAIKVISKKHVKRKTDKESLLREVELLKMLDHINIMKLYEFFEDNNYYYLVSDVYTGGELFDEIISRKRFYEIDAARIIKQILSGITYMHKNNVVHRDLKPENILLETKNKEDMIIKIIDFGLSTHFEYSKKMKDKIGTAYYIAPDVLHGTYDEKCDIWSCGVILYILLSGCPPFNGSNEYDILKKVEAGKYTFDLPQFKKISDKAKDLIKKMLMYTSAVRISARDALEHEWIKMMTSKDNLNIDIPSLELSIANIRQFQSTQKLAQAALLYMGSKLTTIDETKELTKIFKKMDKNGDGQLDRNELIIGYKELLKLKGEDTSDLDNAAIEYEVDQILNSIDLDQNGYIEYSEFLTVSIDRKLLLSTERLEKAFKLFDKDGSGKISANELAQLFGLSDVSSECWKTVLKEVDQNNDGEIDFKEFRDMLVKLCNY
Chain of Protein kinase 7 (PK7), Plasmodium falciparum 3D7 (PF3D7_0213400) (Q7YTF7 1-343): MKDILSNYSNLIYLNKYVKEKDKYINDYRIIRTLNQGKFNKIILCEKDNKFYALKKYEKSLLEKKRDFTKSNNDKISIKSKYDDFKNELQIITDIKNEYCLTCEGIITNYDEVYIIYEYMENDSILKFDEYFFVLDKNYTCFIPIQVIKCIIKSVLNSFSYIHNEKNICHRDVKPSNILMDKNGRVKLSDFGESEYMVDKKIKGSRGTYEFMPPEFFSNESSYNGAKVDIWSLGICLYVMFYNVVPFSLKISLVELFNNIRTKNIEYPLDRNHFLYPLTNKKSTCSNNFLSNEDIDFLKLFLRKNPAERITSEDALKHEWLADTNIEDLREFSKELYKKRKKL

In the case of `O=C(OCC1CCN(Cc2ccccc2)C1)c1ccc(Cl)cc1` (configuration not stated), the growth inhibition was 4% in assay [1] and 100% (active) in assay [4]. For the same compound, the inhibition in assay [2] was -3%; in assay [3], 3%. The result in assay [5], in assay [6], in assay [7] and in assay [8] was inactive.
As to `COc1ccc2nccc(N3CCCN(CCNCc4ccc5c(n4)NC(=O)CS5)CC3)c2n1`, the growth inhibition is 10% in assay [1] and 100% (active) in assay [4]. Further, the inhibition was 8% in assay [2] and -2% in assay [3]. Besides, the outcome in assay [5], in assay [6], in assay [7] and in assay [8] was inactive.
For `Cc1cc(Nc2ccncc2)n2nc(C)c(-c3ccccc3Cl)c2n1`, the growth inhibition in assay [1] was 93% (active); in assay [4] it was 99% (active). The inhibition is 2% in assay [2] and 4% in assay [3]. Also, the result in assay [5], in assay [6], in assay [7] and in assay [8] was inactive.
Regarding `Cc1ccc(Nc2nccc(NCC(O)c3cccc(C)c3)n2)cc1` (configuration not stated), the growth inhibition is 23% in assay [1] and 90% (active) in assay [4]. For the same compound, the inhibition in assay [2] is 22%; in assay [3], 0%. Also, the outcome in assay [5], in assay [6], in assay [7] and in assay [8] was inactive.
On to `Cc1nn(CC(C)C)c2sc(C(=O)Nc3nc(-c4ccccn4)cs3)cc12`, for which the values for the growth inhibition in assay [1] and in assay [4] were 67% (active) and 96% (active), respectively. In addition, the results for the inhibition in assay [2] and in assay [3] were 29% and 1%, respectively. For the same compound, the result in assay [5], in assay [6], in assay [7] and in assay [8] was inactive.
With `Cc1cc(O)c(CN(C)Cc2ccc(N(C)C)cc2)cc1C(C)C`, the figures for the growth inhibition in assay [1] and in assay [4] were 98% (active) and 100% (active), respectively. Also, the inhibition in assay [2] is 3%; in assay [3], -1%. Further, the outcome in assay [5], in assay [6], in assay [7] and in assay [8] was inactive.
In the case of `O=C(CSc1ccccn1)Nc1c(F)cccc1F`, the results for the growth inhibition in assay [1] and in assay [4] were -5% and 88% (active), respectively. Also, the inhibition in assay [2] was -2%; in assay [3], 1%. The result in assay [5], in assay [6], in assay [7] and in assay [8] was inactive.
Turning to `Cc1ccc(C(NC(=O)Cc2ccccc2)c2ccc3cccnc3c2O)cc1` (configuration not stated), the growth inhibition in assay [1] was 77% (active); in assay [4] it was 94% (active). In addition, the inhibition in assay [2] is 47%; in assay [3], 6%. Besides, the result in assay [5], in assay [6], in assay [7] and in assay [8] was inactive.
On to `Cc1ccccc1C1CCN(C2CCC(NC(=O)c3cc4cc(C(C)C)ccc4[nH]3)CC2)CC1` (configuration not stated), for which the growth inhibition was 100% (active) in assay [1] and 99% (active) in assay [4]. Further, the results for the inhibition in assay [2] and in assay [3] were 100% (active) and -3%, respectively. In addition, the outcome in assay [5], in assay [6], in assay [7] and in assay [8] was inactive.
In the case of `O=c1ccc(CNc2nc(NCCc3ccccc3)nc3cc(Cl)ccc23)c[nH]1`, the growth inhibition is 78% (active) in assay [1] and 95% (active) in assay [4]. In addition, the inhibition in assay [2] is 21%; in assay [3] it was 3%. The outcome in assay [5], in assay [6], in assay [7] and in assay [8] was inactive.
As to `COc1cccc(-c2csc(C(=O)NC3CCCCN(Cc4ccc(C(C)(C)C)cc4)C3)c2)c1` (configuration not stated), the growth inhibition in assay [1] was 66% (active); in assay [4], 97% (active). Besides, the figures for the inhibition in assay [2] and in assay [3] were 9% and -2%, respectively. Moreover, the result in assay [5], in assay [6], in assay [7] and in assay [8] was inactive.
`CCCN(CCC)C(=O)c1cc(C(=O)N[C@@H](Cc2ccccc2)[C@H](O)CNCc2cccc(OC)c2)cc(N2CCCCS2(=O)=O)c1`: the results for the growth inhibition in assay [1] and in assay [4] were 99% (active) and 97% (active), respectively. In addition, the results for the inhibition in assay [2] and in assay [3] were -1% and 4%, respectively. Moreover, the outcome in assay [5], in assay [6], in assay [7] and in assay [8] was inactive.
Regarding `N/C(=N\c1ncccn1)Nc1cccc(Cc2ccccc2)n1`, the growth inhibition in assay [1] was 34%; in assay [4], 90% (active). The inhibition in assay [2] was 51% (active); in assay [3] it was -2%. The result in assay [5], in assay [6], in assay [7] and in assay [8] was inactive.
Regarding `Cc1cccc2[nH]c(-c3ccc(-c4ccc(CN5CCC(N)C5)cc4)s3)nc12` (configuration not stated), the growth inhibition in assay [1] is 98% (active); in assay [4] it was 100% (active). The figures for the inhibition in assay [2] and in assay [3] were 21% and -11%, respectively. For the same compound, the result in assay [5], in assay [6], in assay [7] and in assay [8] was inactive.
Turning to `Cc1cc(N[C@@H](Cc2ccccc2)C(=O)NCCOc2ccccc2)nc(NCCOc2ccccc2)n1`, the growth inhibition was 24% in assay [1] and 98% (active) in assay [4]. For the same compound, the inhibition in assay [2] is -1%; in assay [3] it was -4%. Further, the result in assay [5], in assay [6], in assay [7] and in assay [8] was inactive.
With `CN1CCN(c2ccnc3ccc(NC(=O)Nc4cccc5c(-c6ccncc6)cccc45)cc23)CC1`, the growth inhibition in assay [1] and in assay [4] was 100% (active) each time. Moreover, the figures for the inhibition in assay [2] and in assay [3] were 7% and 1%, respectively. In addition, the outcome in assay [5], in assay [6], in assay [7] and in assay [8] was inactive.
Turning to `NC(N)=NC(=O)Nc1ccc(Cl)c(Cl)c1`, the growth inhibition was 13% in assay [1] and 95% (active) in assay [4]. In addition, the inhibition in assay [2] was 29%; in assay [3], 1%. For the same compound, the result in assay [5], in assay [6], in assay [7] and in assay [8] was inactive.
With `CCCCOc1cc(OC)c2ccccc2c1CCNCCCCNCCc1c(OCCCC)cc(OC)c2ccccc12`, the growth inhibition in assay [1] and in assay [4] was 82% (active) in each case. For the same compound, the values for the inhibition in assay [2] and in assay [3] were 100% (active) and -6%, respectively. The result in assay [5], in assay [6], in assay [7] and in assay [8] was inactive.
For `COc1cc2c(cc1OC)CN(CCc1ccc(NC(=O)c3cc4cc(Cl)ccc4[nH]3)cc1)CC2`, the growth inhibition in assay [1] is 6%; in assay [4], 90% (active). The inhibition in assay [2] is 3%; in assay [3], 2%. The outcome in assay [5], in assay [6], in assay [7] and in assay [8] was inactive.
